This is a sample that favours compounds with a hit; in the whole collection about 21% have one here.
TDP1 cell CPT = growth inhibition of DT40 Tdp1-/-;hTDP1 cells with camptothecin (screen for TDP1 inhibitors) | chicken DT40 Tdp1-/-;hTDP1 cells + 20 nM CPT, ATP luminescence, 48 h | Potency, µM (highest dose often 46.2 µM), usual class: inhibitors | 12% of 420,000 active; further: nearly all actives have a fitted effect of over 55% in size
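Chicken DT40 Tdp1-/- cells complemented with human TDP1, 400 cells/well, exposed to compounds plus 20 nM camptothecin for at least 48 h at 37 C; viability read as ATP content by CellTiter-Glo luminescence.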
D3 ag = activates the human D3 dopamine receptor; P35462; D3R DiscoveRx beta-arrestin cells, luminescence, 90 min; max activation, %; 0.58% of 410,000 active; AID 652048; in the data active means max activation above about 30%
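Agonist-mode cell screen: cells plated at 1500/well and incubated overnight at 37 °C, then exposed to library compounds for 90 min at 37 °C. Detection reagent was added for 30–60 min at room temperature, and luminescence was read.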
TDP1 cell noCPT = qHTS for Inhibitors of human tyrosyl-DNA phosphodiesterase 1 (TDP1): qHTS in cells in absence of CPT; DT40 Tdp1-/- hTDP1 cells, no CPT, ATP luminescence, 48 h; Potency, µM (doses to about 46.2 µM), actives largely listed as inhibitors; 15% of 420,000 active; AID 686978, 2013; further: nearly all actives have a fitted effect of over 55% in size
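DT40 Tdp1-/-;hTDP1 cells, no CPT (DMSO vehicle only), 400 cells/well; compounds pin-transferred; ≥48 hr, 37 °C; CellTiter-Glo 30 min RT dark, luminescence read.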
ClpP mod = qHTS Assay for Activators of ClpP; ATP-dependent Clp protease proteolytic subunit (Bacillus subtilis (strain 168)), P80244; purified B. subtilis ClpP, FRET peptide cleavage, 20 min; Potency, µM (top dose mostly 57.5 µM); 1.9% of 340,000 active; AID 651965, 2013; active means well fitted falling curve with a large enough effect; inconclusive means small, poorly fitted or top-dose-only effect; inactive means no such curve, though single readings can be large or run the other way; further: the source files actives as falling curves though it sought activators and does not explain the sign; nearly all actives have a fitted effect of over 65% in size
Target sequence (P80244 whole entry, looked up): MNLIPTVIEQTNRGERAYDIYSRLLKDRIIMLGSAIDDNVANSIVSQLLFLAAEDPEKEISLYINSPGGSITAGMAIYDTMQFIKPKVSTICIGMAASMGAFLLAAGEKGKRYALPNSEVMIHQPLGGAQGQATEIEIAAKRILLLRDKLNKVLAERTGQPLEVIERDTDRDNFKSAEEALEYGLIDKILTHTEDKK
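Purified B. subtilis ClpP, 10 microg/mL final in Tris/HCl pH8 with KCl, BSA, glycerol and Tween-20, cleaved an Abz/nitrotyrosine-quenched decapeptide. Fluorescence (ex 320, em 430) was read at 0 and 20 min at room temperature. Delta was normalized to 5.8 microM ADEP and DMSO/no-enzyme controls.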
IL1B secr inh = inflammasome signaling inhibition, IL-1 beta readout; THP-1 LPS/ATP IL-1B secretion, AlphaLISA, 16 h; active compounds read low; activity change, % at 57.5 µM; 4.7% of 360,000 active; in the data active means activity change below about -50%; inconclusive means mostly about -30% to -49%
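THP-1 cells pretreated 1 hr with compounds (up to 57.5 uM final), then stimulated with LPS (250 ng/mL final) plus ATP (1.25 mM final); secreted IL-1B measured by AlphaLISA after 16 hr, decreased signal indicating inhibition.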
D3 antag = blocks the human D3 dopamine receptor; P35462; max response, negative = inhibition, %; D3R cells, DiscoveRx beta-arrestin luminescence, antagonist mode; active compounds read low; 2.5% of 360,000 active; in the data active means max response below about -50%; inconclusive means no clear call, values can overlap the other calls
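Cells plated overnight at 1500 cells/well, then exposed to library compounds with dopamine controls for 90 minutes at 37 degrees C. DiscoveRx reagent added for 30–60 minutes at room temperature; luminescence read, quantitative HTS format.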
Hits are given with their value; . = inactive; ? = inconclusive; / = no result given. Unless noted, the call rests on the fitted dose curve; in most records, active means well fitted inhibition curve with a large enough effect; inconclusive means small, poorly fitted or top-dose-only effect; inactive means flat fitted curve, though single readings scatter.

SMILES	TDP1 cell CPT	D3 ag	TDP1 cell noCPT	ClpP mod	IL1B secr inh	D3 antag
COCC(=O)Nc1ccc2c(c1)OCC(=O)N2Cc1ccc(C)cc1	.	.	.	.	.	.
Oc1[nH]c(N=C2N=c3ccccc3=N2)c2ccccc12	0.58µM	.	0.92µM	.	-98	.
N#Cc1ccc(N2CCc3ccccc3C2)c([N+](=O)[O-])c1	.	.	23µM	.	.	.
CC(C)(C)c1ccc(C(=O)Nc2cccc(S(=O)(=O)NC3=NCCC3)c2)cc1	?	.	12µM	.	?	.
N#CCC(=O)N/N=C\c1ccccc1OC/C=C/c1ccccc1	5.8µM	.	4.1µM	.	.	.
CCOc1ccccc1NC(=O)CCS(=O)(=O)c1ccc(Br)cc1	.	.	.	.	.	.
Nc1c(C(=O)Nc2ccc(F)cc2)sc(=S)n1-c1ccccc1F	?	.	.	.	?	.
COC(=O)c1sccc1S(=O)(=O)N(CC(=O)NCc1ccc(F)cc1)c1ccc(C)c(C)c1	?	.	.	.	/	/
CC(CN1CCN(Cc2ccccc2)CC1)OC(=O)c1ccco1 (centres undefined)	.	.	.	/	.	?
CC(C)(C)c1ccccc1NC(=O)c1cnn2c(C(F)F)cc(-c3ccccc3)nc12	.	.	.	.	/	/
Cc1ncoc1C(=O)N1CCCC(CCC(=O)NCc2ccc(F)c(F)c2)C1 (centres undefined)	.	.	.	/	.	.
CCCOc1ccc(F)cc1-c1cc(C(=O)Nc2ccc(C(C)C)cc2)[nH]n1	?	.	26µM	.	.	?
O=C(c1cnn2c1NC(c1ccc(Br)cc1)CC2C(F)(F)F)N1CCN(C23CC4CC(CC(C4)C2)C3)CC1 (centres undefined)	?	.	?	.	.	.
NC(=O)/C(=C/c1ccco1)C(N)=S	.	.	.	.	.	.
CC(Sc1nnc(-c2ccccc2)c(-c2ccccc2)n1)C(=O)NCC1CCCO1 (centres undefined)	?	.	23µM	/	.	.
CC(=O)c1ccc(NC(=O)C2=CC(c3ccc(C)cc3)=NS(=O)(=O)N2C)cc1	8.2µM	.	4.1µM	.	/	/
O=C1Nc2c(Cl)cc(Cl)cc2C1=O	7.3µM	.	10µM	/	-93	-93
O=C(CN1C(=O)c2cccc3cccc1c23)NC1CCCCC1	.	.	.	/	.	.
CCN1CCN(c2oc(-c3ccc(COc4ccccc4C)o3)nc2C#N)CC1	?	.	?	.	/	/
S=C(NCCc1ccc(Cl)cc1)NC1CC1	.	.	.	.	.	.
Cc1c(C(=S)Nc2ccccc2)cnn1-c1ccc([N+](=O)[O-])cc1	16µM	.	?	.	.	.
N#C/C(=C\C1=C(N2CCOCC2)C(=C/c2cccc([N+](=O)[O-])c2)/CC1)C(=O)Nc1ccccc1F	9.2µM	.	10µM	.	.	?
Cc1ccc(C2NC(=NCc3ccccc3)Nc3nc(C)cc(=O)n32)cc1 (centres undefined)	.	.	.	/	.	.
CC(C)CN(CCNC(=O)CCN1N=C(c2ccccc2)CCC1=O)CC(C)C	.	.	.	.	/	/

Screening data as filed in PubChem.
